From PubChem BioAssay
Sampled rows, rich in hits. Any-hit rate of the full collection: about 4.4%.
USP1-UAF1 inh – USP1/UAF1 (human) deubiquitinase inhibition; AID 743255; 390,000 tested, 0.23% active; Potency, µM (titrated, usually from 57.1 µM), most hits filed as inhibitors; O94782; recombinant USP1/UAF1, Ub-Rhodamine cleavage fluorescence; active means well fitted inhibition curve with a large enough effect; inconclusive means small, poorly fitted or top-dose-only effect; inactive means no such curve, though single readings can be large or run the other way; further: nearly all actives have a fitted effect of over 60% in size
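Step one: compound is pinned into 1nM USP1/UAF1 in HEPES pH 7.8 buffer with TCEP. Step two: 15 min room-temperature incubation. Step three: Ub-Rho (150nM final) starts cleavage, tracked by fluorescence over six one-minute reads.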
D1 antag – blocks dopamine activation of the human D1 receptor. P21728. HEK293 TREx D1 cells, calcium flux, dopamine EC80; hits give low values. activity change, negative = inhibition, % at 10 µM. 360,000 tested, 3.2% active. AID 504652; in the data active means activity change below about -30%
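Kinetic fluorescence of a calcium dye serves as the read-out. D1-expressing Hek293 Trex cells, induced overnight at 30 C, are exposed to compound for 180 s before an EC80 dopamine addition, then read 180 s further.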
D1 ag – agonists of human D1 dopamine receptor; P21728; HEK293 T-REx D1 cells, calcium flux, agonist mode; activation, % at 2 µM; 360,000 tested, 1% active
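Inducible HEK293 T-REx D1 cells, force-coupled to calcium signalling, were plated at 4000 cells/well with tetracycline and held overnight at 30 C. After no-wash calcium dye loading, compound-evoked calcium rise over 180 s flagged agonists.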
TRHR enhancer – allosterically enhances the human TRH receptor; P34981; TRHR cells, fluo-8 calcium fluorescence, EC20 TRH enhancement; enhancement, % at 2 µM; 360,000 tested, 0.66% active; in the data active means enhancement above about 30%
Target sequence (P34981 whole entry, looked up): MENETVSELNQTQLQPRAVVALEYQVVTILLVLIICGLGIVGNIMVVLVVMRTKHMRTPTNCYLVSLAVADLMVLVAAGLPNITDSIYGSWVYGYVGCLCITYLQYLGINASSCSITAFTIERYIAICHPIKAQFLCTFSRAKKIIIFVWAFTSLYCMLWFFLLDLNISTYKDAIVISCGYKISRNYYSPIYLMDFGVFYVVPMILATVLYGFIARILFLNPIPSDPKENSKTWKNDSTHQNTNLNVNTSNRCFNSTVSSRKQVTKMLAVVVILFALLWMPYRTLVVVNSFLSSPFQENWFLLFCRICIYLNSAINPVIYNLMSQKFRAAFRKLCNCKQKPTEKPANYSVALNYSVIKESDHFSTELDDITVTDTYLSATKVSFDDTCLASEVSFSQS
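TRHR-expressing cells loaded with fluo-8 calcium dye were read kinetically (ex 480/em 530) during compound addition, then stimulated with an EC20 of TRH (10 nM final). Enhancement of the Gq-mediated intracellular calcium response was scored.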
TRHR ag – activates the human TRH receptor; P34981; TRHR cells, calcium flux fluo-8, FDSS agonist mode; activation, % at 2 µM; 360,000 tested, 0.18% active
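Steps: seed TRHR cells overnight; add fluo-8 no-wash Ca dye, RT 30 min–1.5 h; record 10 s baseline; pin-transfer compounds; monitor fluorescence 1 cycle/s for the agonist window. Calcium increases flag candidate agonists.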
D1 PAM – potentiators of human D1 dopamine receptor; 360,000 tested, 0.036% active; potentiation, % at 10 µM; HEK293 TREx D1 cells, calcium flux, dopamine EC20 potentiation; in the data active means potentiation above about 30%
Each line names hits and unclear results; the compound was inactive in the other large screens; ! = not confirmed by another sample. Unless noted, no stated cut-off is given here; in the data, active means activation above about 30%; inactive means the rest.

Cc1cc(NC(=O)CCSc2ccccc2)ccc1Br	D1 antag -30
CC(=O)Nc1ccc(/C=N/N2C(=O)NC(C)(c3ccc(OC(F)F)cc3)C2=O)cc1 (centres undefined)	D1 antag -49.7, D1 ag 95.9
OC(c1cc(-c2ccc(C(F)(F)F)cc2)nc(C(F)(F)F)c1)C1CCCCN1 (centres undefined)	D1 ag 158
CCOC(=O)c1c(S(=O)(=O)N2CCCC(C(=O)NCc3ccc(Cl)cc3)C2)c(C)n(C)c1C (centres undefined)	none
N#Cc1c(Cl)cccc1Oc1ccc([S+](=O)([O-])N2CCN([S+](=O)([O-])c3c(F)cccc3F)CC2)cc1	none (no result: USP1-UAF1 inh)
CCC(=O)N1c2ccccc2CC1C(=O)NCCCN1CCN(c2ccccc2)CC1 (centres undefined)	none
O=C(Nc1ccccc1C(=O)Nc1ccccn1)c1ccccc1F	none
O=C(Nc1nnc(SCc2ccccc2F)s1)c1ccco1	D1 antag -82.4
Cc1ccc(-n2cc(CNCCCn3cccn3)c(-c3cccc(C)c3)n2)cc1	D1 antag -40.7, D1 ag 43.8
CN(C)CCCN(Cc1ccccc1)C(=S)Nc1ccc(F)c(Cl)c1	D1 antag -34.2, D1 ag 35.2
CCC(Oc1ccccc1)C(=O)N1CCN(Cc2cc(=O)n3nc(-c4cccc(C)c4)sc3n2)CC1 (centres undefined)	none
Cc1ccc(NC(=O)Cn2c(=O)n(Cc3ccc(F)cc3)c(=O)c3cccnc32)cc1C	none
COCCn1c(C)cc(C2=NNC(=Nc3ccccc3F)SC2)c1C	none
C#CCOCCOCCOCCNc1nc(N2CCN(C(=O)CCCCCCCCCCNC(=O)[C@H](CCCCN)n3cc(C)nn3)CC2)nc(N2CCN(C(=O)CCCCCCCCCCNC(=O)[C@H](CCCCN)n3cc(CCCC(=O)O)nn3)CC2)n1	USP1-UAF1 inh inconclusive, D1 ag 30.4
O=C(c1cc(-c2ccc(Cl)cc2)on1)N(Cc1ccc(F)cc1)Cc1ccco1	D1 antag -39, D1 ag 30
COc1ccc(-c2nc(CSCC(=O)N3CCN(c4ccc(F)cc4)CC3)c(C)o2)cc1	D1 antag -33.0
COc1cc(NC(=O)CC(C)n2nc(C)cc2C)cc(OC)c1 (centres undefined)	none
COc1ccc2cc(-c3[nH]ncc3CN3CCCN(c4ccccc4)CC3)ccc2c1	TRHR enhancer 31
Nc1ccccc1C(=O)NCCCN1CCN(c2cccc(Cl)c2)CC1	none (no result: D1 antag, D1 ag, TRHR enhancer, TRHR ag, D1 PAM)
CC1CCN(S(=O)(=O)c2ccc3c(c2)oc(=O)n3CC(=O)N2CCCCC2)CC1	none
CN1CCN(C(=O)c2ccc(-c3ccccc3)cc2)CC1	none
Cc1ccccc1CSCC(=O)NC1CCCC1	D1 antag -45
O=C(O)CC/C(=C\c1ccc(N2CCOCC2)c([N+](=O)[O-])c1)c1nc2ccccc2s1	D1 antag -76.5
COc1ccccc1NC(=O)c1c(C)cc(C)nc1SCC(=O)Nc1cccc(C)c1	D1 ag 72
COc1ccc(N2CCN(C(=O)CCc3c[nH]c4ccccc34)CC2)cc1	none
Cc1ccc2nc(N(CCCN(C)C)C(=O)c3ccc(Br)s3)sc2c1	D1 ag 41!
CCCCOc1ccc(NC2=NC3(CCCCC3)N=C(N)N2)cc1	none
CCN(C(=O)C1CCN(S(=O)(=O)c2cc(Br)cc3c2N(C(C)=O)CC3)CC1)c1cccc(C)c1	none
O=C(O)Cn1nc(N2CCN(c3ccccc3)CC2)ccc1=O	none
CCc1ccc(CN(Cc2ccco2)C(=O)COc2ccccc2Cl)cc1	none
CCOc1ccc2ccccc2c1/C=N/n1cncn1	D1 antag -47.2
COc1cccc(N2CC(NC(=O)COc3ccccc3F)CC2=O)c1 (centres undefined)	USP1-UAF1 inh inconclusive (no result: D1 antag)
CSc1cccc(NC(=O)C2CCN(c3ncnc4c3nc3n4CCCCC3)CC2)c1	none
COc1ccc2c(c1)c1c(c(=O)n(-c3ccccc3C)c(=O)n1Cc1cccc(C(F)(F)F)c1)n2C	USP1-UAF1 inh inconclusive
CC1CCc2c(sc(NC(=O)CSc3ncn[nH]3)c2C#N)C1 (centres undefined)	none
Cc1cc(C)cc(C(N)=Nc2cccc(C#N)c2)c1	D1 antag -50.2
COc1ccccc1C(=O)n1nc(-c2ccco2)nc1N	D1 antag -82
Cc1cccc(NC(=O)N2CCN(C(=O)c3nsc4ccccc34)CC2)c1C	none
COc1ccc(S(=O)(=O)c2cn(CC(=O)Nc3ccccc3)c3ccc(Cl)cc3c2=O)cc1	D1 antag -44.8
O=c1[nH]cnc2c1c(-c1ccccc1)cn2-c1ccc(Br)cc1	D1 antag -45
COc1ccc(CCNC(=O)C2(C)CCC(=O)N2Cc2ccc(F)cc2Cl)cc1OC (centres undefined)	D1 antag -32.6
O=c1cc(CSc2nc3ccccc3c(=O)[nH]2)c2ccc(O)cc2o1	D1 antag -37
CNC(=O)CSc1nnc(-c2ccco2)n1-c1ccc(C)cc1	none
COc1ccccc1NC(=O)C1=C(C)Nc2c(C(=O)Nc3ccc(F)cc3)cnn2C1c1cccc([N+](=O)[O-])c1 (centres undefined)	none
COc1cc2c(cc1OC)CN(C(=O)/C=C/c1ccc(F)cc1)CC2	none
Cc1cccc(OCC(=O)Nc2ccccc2OCc2cc(=O)n3ccccc3n2)c1	none
Cc1ccc(NC(=O)c2cnn(-c3ccccc3)c2C)cc1	none
CCOc1ccccc1CNC(=O)c1sc2ncccc2c1-n1cccc1	none
CC1CCCCN1C(=O)c1ccc(COc2ccc([N+](=O)[O-])cc2)o1 (centres undefined)	D1 antag -36
COc1ccc(C(=O)N2CC(=O)Nc3ccc(C)cc3C2c2ccc(F)cc2)c(OC)c1 (centres undefined)	none
O=C1CCCc2ccccc2N1Cc1ccccc1Cl	D1 antag -34.5
O=c1oc2ccccc2cc1-c1nc2ccccc2o1	none
COc1ccc(OC)c(NC2=NC3(CCCCC3)N=C(N)N2)c1	D1 antag -53.6
O=C(CN(Cc1ccco1)C(=O)CNS(=O)(=O)c1ccc(Cl)cc1)NCc1ccco1	D1 antag -52
Cc1ccccc1Cn1c(=O)n(CCCCC(=O)NCc2ccc3c(c2)OCO3)c(=O)c2ccccc21	none
Cc1ccc(CN(Cc2ccco2)C(=S)NCC(=O)NC2CC2)cc1	D1 antag -30.5
CC(C)c1ccc(/C=C2\SC(=S)N(CC(=O)NCCCN3CCOCC3)C2=O)cc1	D1 antag -35
